Settings in all cases: mRNA level, 48 h; actives raise or lower the signal
Read-out in assay [1]: Glutathione S-transferase M3 (GSTM3), GSTM3 (gene 2947)
Kind of assay: LTEA_HepaRG_GSTM3: Life Technologies and Expression Analysis (LTEA) Assay for Glutathione S-transferase M3 (GSTM3) using HepaRG (AID 2283501). The method, boiled down: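 Expression of GSTM3 is determined by qRT-PCR in human liver HepaRG cells treated 48 h with an 8-point half-log range from 100 uM in 0.5% DMSO.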

Read-out in assay [2]: Heat shock 70 kDa protein 1 (HSPA1A), gene 3303
The assay is described as follows: LTEA_HepaRG_HSPA1A: Life Technologies and Expression Analysis (LTEA) Assay for Heat shock 70 kDa protein 1 (HSPA1A) using HepaRG (AID 2283502). The gist of the method:
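Cells were plated and cultured for 48 h, then switched to serum-free induction medium. Chemicals were added at eight half-log concentrations up to 100 uM for 48 h. RNA was then isolated and HSPA1A measured by qRT-PCR with bidirectional curve fitting against DMSO.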

Read-out in assay [3]: Hypoxia-inducible factor 1-alpha (Homo sapiens) (UniProt Q16665)
Kind of assay: LTEA_HepaRG_HIF1A: Life Technologies and Expression Analysis (LTEA) Assay for Hypoxia-inducible factor 1 (HIF1A) Trancription factor using HepaRG (AID 2283503). The method, boiled down: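 HIF1A transcript level read by qRT-PCR (ACTB, GAPDH, POLR2A normalization) after 48 h chemical exposure of HepaRG cultures. Eight half-log concentrations, top 100 uM, 0.5% DMSO vehicle, duplicates; bidirectional curve fit against DMSO baseline.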

Read-out in assay [4]: 3-Hydroxy-3-Methylglutaryl-CoA Synthase 2 (HMGCS2), HMGCS2 (gene 3158)
Kind of assay: LTEA_HepaRG_HMGCS2: Life Technologies and Expression Analysis (LTEA) Assay for 3-Hydroxy-3-Methylglutaryl-CoA Synthase 2 (HMGCS2) using HepaRG (AID 2283504). The gist of the method:
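This steatosis marker was read as HMGCS2 mRNA change in HepaRG cells treated 48 h with up to 100 uM chemical. Normalisation used housekeeping genes; activity in either direction was fitted relative to 0.5% DMSO vehicle.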

Read-out in another assay: HGF (gene 3082)
Kind of assay: LTEA_HepaRG_HGF: Life Technologies and Expression Analysis (LTEA) Assay for Hepatocyte Growth Facto (HGF) using HepaRG (AID 2283505). The method, boiled down:
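Using HepaRG monolayers kept in 0.5% DMSO, chemicals were tested in duplicate over eight half-log concentrations from 100 uM for 48 h. Endpoint: HGF mRNA change relative to DMSO, normalized to ACTB/GAPDH/POLR2A.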

Read-out in assay [5]: Insulin Like Growth Factor 1 (IGF1), IGF1 (gene 3479)
The assay is described as follows: LTEA_HepaRG_IGF1: Life Technologies and Expression Analysis (LTEA) Assay for Insulin Like Growth Factor 1 (IGF1) using HepaRG (AID 2283506). The gist of the method:
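Cells are thawed, plated and cultured 48 h, then exposed in duplicate to chemical (highest 100 uM, half-log steps, 0.5% DMSO) for another 48 h. Total RNA is analysed by Fluidigm qRT-PCR for IGF1 expression relative to vehicle.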

Read-out in assay [6]: Intercellular Adhesion Molecule 1 (ICAM1), ICAM1 (gene 3383)
The assay is described as follows: LTEA_HepaRG_ICAM1: Life Technologies and Expression Analysis (LTEA) Assay for Intercellular Adhesion Molecule 1 (ICAM1) using HepaRG (AID 2283507). The gist of the method:
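Using the human liver line HepaRG, compounds are tested in duplicate over 48 h at concentrations up to 100 uM. Expression is determined by TaqMan qRT-PCR, normalized to endogenous controls, and analysed relative to 0.5% DMSO vehicle.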

Read-out in assay [7]: Insulin-like growth factor-binding protein 1 (IGFBP1), IGFBP1 (gene 3484)
Kind of assay: LTEA_HepaRG_IGFBP1: Life Technologies and Expression Analysis (LTEA) Assay for Insulin-like growth factor-binding protein 1 (IGFBP1) using HepaRG (AID 2283508). The gist of the method: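 HepaRG, 48 h, 8 conc. (max 100 uM, half-log), duplicates, 0.5% DMSO. Readout: TaqMan qRT-PCR, ACTB/GAPDH/POLR2A normalisation. Fit: bidirectional vs DMSO.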

Read-out in assay [8]: Interleukin 6 Receptor (IL6R), IL6R (gene 3570)
Kind of assay: LTEA_HepaRG_IL6R: Life Technologies and Expression Analysis (LTEA) Assay for Interleukin 6 Receptor (IL6R) using HepaRG (AID 2283510). The gist of the method: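 Cells were thawed, plated and cultured 48 h, then medium was changed to serum-free induction medium. Chemicals were added in duplicate (100 uM top, half-log steps, 0.5% DMSO) for 48 h. Lysates were analyzed by qRT-PCR for IL6R expression.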

Read-out in assay [9]: Potassium channel subfamily K member 1 (KCNK1), KCNK1 (gene 3775)
Kind of assay: LTEA_HepaRG_KCNK1: Life Technologies and Expression Analysis (LTEA) Assay for Potassium channel subfamily K member 1 (KCNK1) using HepaRG (AID 2283511). The gist of the method: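 Human HepaRG cultures receive test chemicals for 48 h in 0.5% DMSO, top concentration 100 uM with half-log dilutions. Induction or suppression of KCNK1 mRNA relative to DMSO is derived by bidirectional fitting of qRT-PCR data.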

Read-out in assay [10]: Keratin 19 (KRT19), KRT19 (gene 3880)
Kind of assay: LTEA_HepaRG_KRT19: Life Technologies and Expression Analysis (LTEA) Assay for Keratin 19 (KRT19) using HepaRG (AID 2283512). The gist of the method:
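Readout is qRT-PCR of KRT19 mRNA, normalized to ACTB, GAPDH and POLR2A, from HepaRG cells treated 48 h with eight-point half-log dilutions topping at 100 uM. Activity in either direction is scored relative to 0.5% DMSO vehicle.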

Read-out in assay [11]: JUN Transcription Factor, JUN (gene 3725)
Kind of assay: LTEA_HepaRG_JUN: Life Technologies and Expression Analysis (LTEA) Assay for JUN Transcription Factor using HepaRG (AID 2283513). The gist of the method: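 Read-out is JUN transcript level by TaqMan qRT-PCR, normalized to ACTB, GAPDH and POLR2A, after 48 h chemical treatment of HepaRG cells. Concentration-response spanned eight half-log points up to 100 uM in 0.5% DMSO.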

Read-out in assay [12]: Lipase C (LIPC), LIPC (gene 3990)
Kind of assay: LTEA_HepaRG_LIPC: Life Technologies and Expression Analysis (LTEA) Assay for Lipase C (LIPC) using HepaRG (AID 2283514). The method, boiled down:
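In this multiplexed gene-expression screen, human HepaRG cultures received test chemicals for 48 h across eight concentrations with 100 uM highest, in duplicate. Values reflect LIPC mRNA induction or suppression versus DMSO vehicle, from normalized qRT-PCR.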

Read-out in assay [13]: Lipoprotein lipase (LPL), LPL (gene 4023)
Kind of assay: LTEA_HepaRG_LPL: Life Technologies and Expression Analysis (LTEA) Assay for Lipoprotein lipase (LPL) using HepaRG (AID 2283515). The gist of the method:
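Concentration-response testing used half-log steps from 100 uM in 0.5% DMSO on human HepaRG cells, 48 h, duplicate wells. Phenobarbital 1 mM served as induction control; LPL mRNA was normalized to ACTB, GAPDH, POLR2A.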

Read-out in assay [14]: MicroRNA 122 (MIR122), gene 406906
Kind of assay: LTEA_HepaRG_MIR122: Life Technologies and Expression Analysis (LTEA) Assay for MicroRNA 122 (MIR122) using HepaRG (AID 2283516). Also: the transcript read is the microRNA miR-122. The gist of the method: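 Human liver HepaRG cultures receive test chemicals for 48 h at eight half-log concentrations from 100 uM. Expression is quantified by qRT-PCR with ACTB/GAPDH/POLR2A normalization and fitted bidirectionally against 0.5% DMSO.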

Read-out in assay [15]: matrix metalloproteinase-10 (MMP10), MMP10 (gene 4319)
Kind of assay: LTEA_HepaRG_MMP10: Life Technologies and Expression Analysis (LTEA) Assay for matrix metalloproteinase-10 (MMP10) using HepaRG (AID 2283517). The method, boiled down: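 In differentiated HepaRG cultures kept in 0.5% DMSO, test chemicals act for 48 h over an eight-point range with a top dose of 100 uM. Expression is then quantified by TaqMan RT-PCR against ACTB, GAPDH and POLR2A.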

Read-out in the next assay: MYC, MYC (gene 4609)
Kind of assay: LTEA_HepaRG_MYC: Life Technologies and Expression Analysis (LTEA) Assay for MYC using HepaRG (AID 2283518). The method, boiled down: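 Expression changes were scored by TaqMan qRT-PCR with ACTB, GAPDH and POLR2A normalization. Cultures in serum-free induction medium received duplicate 8-point concentration series, highest 100 uM, for 48 h; DMSO (0.5%) served as baseline.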

Read-out in assay [16]: matrix metalloproteinase-3 (MMP3), MMP3 (gene 4314)
The assay is described as follows: LTEA_HepaRG_MMP3: Life Technologies and Expression Analysis (LTEA) Assay for matrix metalloproteinase-3 (MMP3) using HepaRG (AID 2283519). The method, boiled down: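 Human liver HepaRG cultures received chemicals (top concentration 100 uM, 0.5% DMSO) for 48 h in duplicate. MMP3 mRNA induction or loss was then assessed via TaqMan qRT-PCR with housekeeping-gene normalisation.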

Read-out in assay [17]: Paternally Expressed 10 (PEG10), PEG10 (gene 23089)
The assay is described as follows: LTEA_HepaRG_PEG10: Life Technologies and Expression Analysis (LTEA) Assay for Paternally Expressed 10 (PEG10) using HepaRG (AID 2283520). The method, boiled down: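 Human HepaRG cultures are dosed for 48 h across an eight-point half-log series starting at 100 uM, with 0.5% DMSO as vehicle and baseline. Gain or loss of PEG10 transcript is measured by qRT-PCR and fitted in both directions.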

Read-out in assay [18]: Interleukin 6 (IL6), IL6 (gene 3569)
Kind of assay: LTEA_HepaRG_IL6: Life Technologies and Expression Analysis (LTEA) Assay for Interleukin 6 (IL6) using HepaRG (AID 2283509). The method, boiled down: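 Changes in IL6 mRNA, up or down relative to 0.5% DMSO controls, were derived from concentration-response curves in human HepaRG cells treated for 48 h at up to 100 uM, with ACTB, GAPDH and POLR2A as normalizers.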

SMILES strings stand for the structures. Active and inactive are the calls of the source. The calls were made as follows: active = hit-call score of the fitted dose curve at least 0.9, where 1 is the maximum; inactive = score below 0.9.

Sequence of Hypoxia-inducible factor 1-alpha (Homo sapiens) (Q16665 whole entry, looked up): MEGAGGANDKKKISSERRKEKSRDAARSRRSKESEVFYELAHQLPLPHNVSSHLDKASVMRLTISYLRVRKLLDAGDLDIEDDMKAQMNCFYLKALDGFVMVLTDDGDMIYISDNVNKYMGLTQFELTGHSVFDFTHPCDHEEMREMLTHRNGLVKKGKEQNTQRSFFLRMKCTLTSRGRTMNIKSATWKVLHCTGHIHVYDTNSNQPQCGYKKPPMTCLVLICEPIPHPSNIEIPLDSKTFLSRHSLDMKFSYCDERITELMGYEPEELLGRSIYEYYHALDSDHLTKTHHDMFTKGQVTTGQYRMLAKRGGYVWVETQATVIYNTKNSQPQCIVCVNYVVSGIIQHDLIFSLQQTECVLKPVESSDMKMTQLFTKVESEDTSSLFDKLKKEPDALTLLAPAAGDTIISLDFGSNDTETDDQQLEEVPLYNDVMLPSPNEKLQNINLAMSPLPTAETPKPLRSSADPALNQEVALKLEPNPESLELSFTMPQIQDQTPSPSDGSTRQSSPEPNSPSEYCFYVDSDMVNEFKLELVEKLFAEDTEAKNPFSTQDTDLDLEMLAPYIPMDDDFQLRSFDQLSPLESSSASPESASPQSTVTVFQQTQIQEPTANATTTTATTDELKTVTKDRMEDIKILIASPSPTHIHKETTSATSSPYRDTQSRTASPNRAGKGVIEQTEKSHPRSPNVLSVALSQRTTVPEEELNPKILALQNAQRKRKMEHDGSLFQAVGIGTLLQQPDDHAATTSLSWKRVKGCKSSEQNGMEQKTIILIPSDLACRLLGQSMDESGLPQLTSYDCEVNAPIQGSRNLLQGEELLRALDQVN

Regarding `CCC12COCN1COC2`, the call (in assay [1]; in assay [2]; in assay [3]; in assay [4]; with HGF (gene 3082); in assay [5]) was inactive. The compound was called inactive in assay [6], in assay [7], in assay [8], in [9], in [10] and in [11]. For the same compound, the outcome in [12] was “inactive”; in assay [13] it was “inactive”; in assay [14], “inactive”; in assay [15], “inactive”; with MYC, MYC (gene 4609) it was “inactive”; in [16], “inactive”. Besides, the outcome in assay [17] was inactive.
For `O=C1CCCO1`, the compound was classed as inactive (in assay [1]; in assay [2]; in [3]; with HGF (gene 3082); in assay [5]; in assay [6]). The result in assay [7], in assay [18], in [8], in [9], in assay [10] and in assay [11] was inactive. The outcome in assay [12] is “inactive”; in [14], “inactive”; in assay [15], “inactive”; in the assay with MYC, MYC (gene 4609), “inactive”; in assay [17], “inactive”. Moreover, the AC50 in [4] and in assay [13] was 50 µM (active) throughout.
Turning to `CC(C)(O)c1cnn2c(-c3ccc(F)c(-c4c(F)cccc4C#N)c3)cnc2n1`, the call (in assay [1]; in [2]; in assay [3]; with HGF (gene 3082); in assay [6]; in assay [7]) was inactive. Moreover, the call in [18], in assay [9], in assay [10], in assay [11], in assay [13] and in assay [15] was inactive. The outcome with MYC, MYC (gene 4609) is “inactive”; in assay [16], “inactive”; in [17] it was “inactive”. For the same compound, the AC50 is 13.1 µM (active) in [4], 1.35 µM (active) in [5], 2.9 µM (active) in assay [12] and 13.1 µM (active) in assay [14].
In the case of `CCCSC(=O)N(CCC)CCC`, the outcome (in [1]; in assay [2]; in assay [3]; in assay [4]; in the assay with HGF (gene 3082); in assay [5]) was inactive. The compound was called inactive in assay [6], in assay [7], in assay [8], in [9], in [10] and in assay [11]. The outcome in assay [12] was “inactive”; in assay [13], “inactive”; in assay [14] it was “inactive”; in assay [15] it was “inactive”; in the assay with MYC, MYC (gene 4609) it was “inactive”; in assay [17], “inactive”.

What is called AC50 is the concentration at which the activity in the assay is half-maximal.

The record behind these values is PubChem BioAssay (EPA / NIEHS).
